According to PubChem BioAssay AID1159580 (chemical genetic matrix, 2015):
“And” between values parts separate entries of the source, which are not always exact repeats. Identical values can stand only once. Hit rate of the full screen: of about 5,500 compounds, about 2,000 (36%) were called active. About 18% were inconclusive and are not listed. Cut-off read from the data, not from the text of the source: active = normalized growth mostly below about 0.91 (no sharp cut-off); inconclusive = no clear call, values can overlap the other calls; inactive = mostly above about 0.92. The list shows a part of the results.

Test: chemical genetic growth profiling, strain panel (AID 1159580);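 note: tested at 20 µM; growth read once vehicle control cultures reached saturation at 30 °C; 1 = growth at the plate median or of vehicle wells; lower values mean less growth of the strain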
Conditions: growth OD

Measured: normalized growth

COc1ccc(C(=O)O)cc1OC
inactive: S. cerevisiae deletion strains, locus YAL013W, strain DEP1, hits give low values 1.02 | S. cerevisiae deletion strains, locus YAL021C, strain ccr4, hits give low values 0.981 | S. cerevisiae deletion strains, locus YAL026C, strain drs2, hits give low values 0.996 | S. cerevisiae deletion strains, locus YAL030W, strain snc1, hits give low values 0.995 | S. cerevisiae deletion strains, locus YBL061C, strain skt5, hits give low values 1 | S. cerevisiae deletion strains, locus YBR009C, strain hhf1, hits give low values 1.01 | S. cerevisiae deletion strains, locus YBR021W, strain FUR4, hits give low values 1.02 | S. cerevisiae deletion strains, locus YBR023C, strain chs3, hits give low values 1.01 | S. cerevisiae deletion strains, locus YBR171W, strain sec66, hits give low values 0.996 | S. cerevisiae deletion strains, locus YBR229C, strain ROT2, hits give low values 1 | S. cerevisiae deletion strains, locus YBR231C, strain swc5, hits give low values 0.996 | S. cerevisiae deletion strains, locus YBR279W, strain paf1, hits give low values 0.997 | S. cerevisiae deletion strains, locus YCL011C, strain gbp2, hits give low values 1 | S. cerevisiae deletion strains, locus YCL016C, strain dcc1, hits give low values 1 | S. cerevisiae deletion strains, locus YCL029C, strain bik1, hits give low values 0.992 | S. cerevisiae deletion strains, locus YCL069W, strain vba3, hits give low values 1 | S. cerevisiae deletion strains, locus YCR088W, strain abp1, hits give low values 0.996 | S. cerevisiae deletion strains, locus YDL005C, strain med2, hits give low values 0.996 | S. cerevisiae deletion strains, locus YDL035C, strain GPR1, hits give low values 1.08 | S. cerevisiae deletion strains, locus YDL040C, strain nat1, hits give low values 0.997 | S. cerevisiae deletion strains, locus YDL074C, strain BRE1, hits give low values 1.17 | S. cerevisiae deletion strains, locus YDL101C, strain DUN1, hits give low values 1 | S. cerevisiae deletion strains, locus YDL185W, strain tfp1, hits give low values 0.988 | S. cerevisiae deletion strains, locus YDL192W, strain arf1, hits give low values 1.03 | S. cerevisiae deletion strains, locus YDR001C, strain nth1, hits give low values 0.994 | S. cerevisiae deletion strains, locus YDR069C, strain doa4, hits give low values 1.01 | S. cerevisiae deletion strains, locus YDR101C, strain arx1, hits give low values 1.01 | S. cerevisiae deletion strains, locus YDR137W, strain rgp1, hits give low values 1.02 | S. cerevisiae deletion strains, locus YDR159W, strain sac3, hits give low values 0.964 | S. cerevisiae deletion strains, locus YDR162C, strain NBP2, hits give low values 1.04 | S. cerevisiae deletion strains, locus YDR195W, strain ref2 0.908 | S. cerevisiae deletion strains, locus YDR297W, strain sur2, hits give low values 1 | S. cerevisiae deletion strains, locus YDR318W, strain mcm21, hits give low values 1 | S. cerevisiae deletion strains, locus YDR334W, strain swr1, hits give low values 0.998 | S. cerevisiae deletion strains, locus YDR335W, strain msn5, hits give low values 1 | S. cerevisiae deletion strains, locus YDR388W, hits give low values 1 | S. cerevisiae deletion strains, locus YDR392W, strain spt3, hits give low values 0.984 | S. cerevisiae deletion strains, locus YDR502C, strain sam2, hits give low values 0.991 | S. cerevisiae deletion strains, locus YEL003W, strain gim4, hits give low values 0.992 | S. cerevisiae deletion strains, locus YEL037C, strain rad23, hits give low values 0.989 | S. cerevisiae deletion strains, locus YEL061C, strain CIN8 (second series), hits give low values 0.998 | S. cerevisiae deletion strains, locus YER015W, strain faa2, hits give low values 0.992 | S. cerevisiae deletion strains, locus YER016W, strain bim1, hits give low values 1.01 | S. cerevisiae deletion strains, locus YER110C, hits give low values 0.978 | S. cerevisiae deletion strains, locus YER111C, strain swi4, hits give low values 1.01 | S. cerevisiae deletion strains, locus YER155C, strain BEM2 (second series), hits give low values 0.988 | S. cerevisiae deletion strains, locus YER155C, strain BEM2, hits give low values 0.994 | S. cerevisiae deletion strains, locus YER167W, strain BCK2, hits give low values 0.999 | S. cerevisiae deletion strains, locus YFR010W, strain ubp6, hits give low values 0.993 | S. cerevisiae deletion strains, locus YGL078C, strain dbp3, hits give low values 0.99 | S. cerevisiae deletion strains, locus YGL086W, strain mad1, hits give low values 1.01 | S. cerevisiae deletion strains, locus YGL167C, strain pmr1, hits give low values 0.999 | S. cerevisiae deletion strains, locus YGL173C, strain kem1, hits give low values 0.998 | S. cerevisiae deletion strains, locus YGL227W, strain vid30, hits give low values 1.03 | S. cerevisiae deletion strains, locus YGL240W, strain doc1, hits give low values 0.998 | S. cerevisiae deletion strains, locus YGL248W, strain PDE1, hits give low values 1.05 | S. cerevisiae deletion strains, locus YGL253W, strain hxk2, hits give low values 1.01 | S. cerevisiae deletion strains, locus YGR078C, strain PAC10, hits give low values 1.04 | S. cerevisiae deletion strains, locus YGR135W, strain pre9, hits give low values 0.988 | S. cerevisiae deletion strains, locus YGR252W, strain gcn5, hits give low values 1.03 | S. cerevisiae deletion strains, locus YHR013C, strain ard1, hits give low values 0.978 | S. cerevisiae deletion strains, locus YHR027C, strain rpn1, hits give low values 1.01 | S. cerevisiae deletion strains, locus YHR030C, strain SLT2, hits give low values 1 and 0.99 | S. cerevisiae deletion strains, locus YHR079C, strain IRE1 (second series), hits give low values 0.987 | S. cerevisiae deletion strains, locus YHR079C, strain IRE1, hits give low values 0.961 | S. cerevisiae deletion strains, locus YHR094C, strain hxt1, hits give low values 0.972 | S. cerevisiae deletion strains, locus YHR129C, strain ARP1, hits give low values 1.03 | S. cerevisiae deletion strains, locus YHR142W, strain chs7, hits give low values 1.01 | S. cerevisiae deletion strains, locus YHR200W, strain rpn10, hits give low values 0.993 | S. cerevisiae deletion strains, locus YIL066C, strain RNR3, hits give low values 1.03 | S. cerevisiae deletion strains, locus YIL073C, strain SPO22, hits give low values 1.02 | S. cerevisiae deletion strains, locus YIL125W, strain kgd1, hits give low values 0.992 | S. cerevisiae deletion strains, locus YIR030C, strain dcg1, hits give low values 0.985 | S. cerevisiae deletion strains, locus YJL092W, strain hpr5, hits give low values 0.985 | S. cerevisiae deletion strains, locus YJL095W, strain BCK1 (second series), hits give low values 0.985 | S. cerevisiae deletion strains, locus YJL095W, strain BCK1, hits give low values 1.06 and 0.982 | S. cerevisiae deletion strains, locus YJL115W, strain asf1, hits give low values 0.995 | S. cerevisiae deletion strains, locus YJL129C, strain trk1, hits give low values 1.04 | S. cerevisiae deletion strains, locus YJL134W, strain LCB3, hits give low values 0.995 | S. cerevisiae deletion strains, locus YJL154C, strain vps35, hits give low values 0.992 | S. cerevisiae deletion strains, locus YJL164C, strain tpk1, hits give low values 1 | S. cerevisiae deletion strains, locus YJL166W, strain qcr8, hits give low values 1.01 | S. cerevisiae deletion strains, locus YJL168C, strain set2, hits give low values 0.993 | S. cerevisiae deletion strains, locus YJL187C, strain SWE1 (second series), hits give low values 1.02 | S. cerevisiae deletion strains, locus YJR066W, strain TOR1, hits give low values 0.996 | S. cerevisiae deletion strains, locus YKL009W, strain mrt4, hits give low values 1.02 | S. cerevisiae deletion strains, locus YKL068W, hits give low values 0.983 | S. cerevisiae deletion strains, locus YKL085W, strain MDH1 (second series), hits give low values 0.993 | S. cerevisiae deletion strains, locus YKL085W, strain MDH1, hits give low values 0.993 | S. cerevisiae deletion strains, locus YKL160W, strain elf1, hits give low values 1 | S. cerevisiae deletion strains, locus YKR001C, strain vps1, hits give low values 1.05 | S. cerevisiae deletion strains, locus YKR026C, strain gcn3, hits give low values 1 | S. cerevisiae deletion strains, locus YKR091W, strain srl3, hits give low values 0.996 | S. cerevisiae deletion strains, locus YLL001W, strain dnm1, hits give low values 0.997 | S. cerevisiae deletion strains, locus YLL026W, hits give low values 0.999 | S. cerevisiae deletion strains, locus YLL041C, strain sdh2, hits give low values 0.992 | S. cerevisiae deletion strains, locus YLR027C, strain aat2, hits give low values 1 | S. cerevisiae deletion strains, locus YLR039C, strain RIC1, hits give low values 1.22 | S. cerevisiae deletion strains, locus YLR058C, strain SHM2, hits give low values 1.01 | S. cerevisiae deletion strains, locus YLR102C, strain apc9, hits give low values 0.977 | S. cerevisiae deletion strains, locus YLR113W, strain HOG1, hits give low values 0.982 | S. cerevisiae deletion strains, locus YLR221C, strain rsa3, hits give low values 1.02 | S. cerevisiae deletion strains, locus YLR258W, strain gsy2, hits give low values 1.01 | S. cerevisiae deletion strains, locus YLR262C, strain YPT6 (second series), hits give low values 1.01 | S. cerevisiae deletion strains, locus YLR262C, strain YPT6, hits give low values 1.2 | S. cerevisiae deletion strains, locus YLR268W, strain sec22, hits give low values 1.05 | S. cerevisiae deletion strains, locus YLR320W, strain mms22, hits give low values 1 | S. cerevisiae deletion strains, locus YLR330W, strain CHS5, hits give low values 1.01 | S. cerevisiae deletion strains, locus YLR342W, strain FKS1 (second series), hits give low values 1.07 | S. cerevisiae deletion strains, locus YLR342W, strain FKS1, hits give low values 1 | S. cerevisiae deletion strains, locus YLR357W, strain rsc2, hits give low values 0.981 | S. cerevisiae deletion strains, locus YLR370C, strain arc18, hits give low values 1.01 | S. cerevisiae deletion strains, locus YLR371W, strain rom2, hits give low values 0.991 | S. cerevisiae deletion strains, locus YLR384C, strain iki3, hits give low values 1.01 | S. cerevisiae deletion strains, locus YLR418C, strain cdc73, hits give low values 1.07 | S. cerevisiae deletion strains, locus YML016C, strain PPZ1, hits give low values 1 | S. cerevisiae deletion strains, locus YML032C, strain rad52, hits give low values 0.998 | S. cerevisiae deletion strains, locus YML120C, strain ndi1, hits give low values 1.01 | S. cerevisiae deletion strains, locus YML124C, strain tub3, hits give low values 0.989 | S. cerevisiae deletion strains, locus YMR058W, strain fet3, hits give low values 1 | S. cerevisiae deletion strains, locus YMR078C, strain ctf18, hits give low values 0.982 | S. cerevisiae deletion strains, locus YMR125W, strain sto1, hits give low values 0.985 | S. cerevisiae deletion strains, locus YMR129W, hits give low values 0.93 | S. cerevisiae deletion strains, locus YMR205C, strain PFK2, hits give low values 1 | S. cerevisiae deletion strains, locus YMR223W, strain ubp8, hits give low values 1 | S. cerevisiae deletion strains, locus YMR231W, strain pep5, hits give low values 0.989 | S. cerevisiae deletion strains, locus YMR307W, strain GAS1, hits give low values 1.14 | S. cerevisiae deletion strains, locus YNL067W, strain RPL9B, hits give low values 1.01 | S. cerevisiae deletion strains, locus YNL071W, strain lat1, hits give low values 0.99 | S. cerevisiae deletion strains, locus YNL128W, strain TEP1, hits give low values 1.03 | S. cerevisiae deletion strains, locus YNL183C, strain NPR1, hits give low values 0.921 | S. cerevisiae deletion strains, locus YNL209W, strain ssb2, hits give low values 0.985 | S. cerevisiae deletion strains, locus YNL233W, strain BNI4, hits give low values 1.04 | S. cerevisiae deletion strains, locus YNL248C, strain rpa49, hits give low values 1 | S. cerevisiae deletion strains, locus YNL250W, strain rad50, hits give low values 0.952 | S. cerevisiae deletion strains, locus YNL271C, strain bni1, hits give low values 0.994 | S. cerevisiae deletion strains, locus YNL298W, strain CLA4, hits give low values 0.997 | S. cerevisiae deletion strains, locus YNL307C, strain MCK1, hits give low values 0.975 | S. cerevisiae deletion strains, locus YNL322C, strain KRE1 (second series), hits give low values 0.986 | S. cerevisiae deletion strains, locus YNR049C, strain mso1, hits give low values 0.987 | S. cerevisiae deletion strains, locus YNR052C, strain pop2, hits give low values 0.969 | S. cerevisiae deletion strains, locus YOL006C, strain TOP1, hits give low values 1.36 | S. cerevisiae deletion strains, locus YOL012C, strain htz1 0.898 | S. cerevisiae deletion strains, locus YOL147C, strain pex11, hits give low values 0.997 | S. cerevisiae deletion strains, locus YOR001W, strain rrp6, hits give low values 1.02 | S. cerevisiae deletion strains, locus YOR061W, strain CKA2, hits give low values 1.01 | S. cerevisiae deletion strains, locus YOR069W, strain VPS5, hits give low values 0.996 | S. cerevisiae deletion strains, locus YOR070C, strain gyp1, hits give low values 1 | S. cerevisiae deletion strains, locus YOR080W, strain dia2, hits give low values 0.996 | S. cerevisiae deletion strains, locus YOR083W, strain WHI5, hits give low values 0.996 | S. cerevisiae deletion strains, locus YOR106W, strain vam3, hits give low values 1.02 | S. cerevisiae deletion strains, locus YOR136W, strain idh2, hits give low values 0.995 | S. cerevisiae deletion strains, locus YOR144C, strain elg1, hits give low values 0.978 | S. cerevisiae deletion strains, locus YOR184W, strain ser1, hits give low values 1.07 | S. cerevisiae deletion strains, locus YOR231W, strain MKK1, hits give low values 0.979 | S. cerevisiae deletion strains, locus YOR265W, strain rbl2, hits give low values 0.995 | S. cerevisiae deletion strains, locus YOR270C, strain vph1, hits give low values 1.02 | S. cerevisiae deletion strains, locus YOR290C, strain snf2, hits give low values 1.02 | S. cerevisiae deletion strains, locus YOR316C, strain cot1, hits give low values 1.01 | S. cerevisiae deletion strains, locus YPL051W, strain arl3, hits give low values 0.993 | S. cerevisiae deletion strains, locus YPL078C, strain atp4, hits give low values 1 | S. cerevisiae deletion strains, locus YPL106C, strain sse1, hits give low values 0.975 | S. cerevisiae deletion strains, locus YPL240C, strain hsp82, hits give low values 1 | S. cerevisiae deletion strains, locus YPL256C, strain CLN2, hits give low values 0.973 | S. cerevisiae deletion strains, locus YPR119W, strain clb2, hits give low values 1 | S. cerevisiae deletion strains, locus YPR141C, strain kar3, hits give low values 0.976 | S. cerevisiae deletion strains, locus YPR163C, strain tif3, hits give low values 1.01 | S. cerevisiae deletion strains, locus YPR167C, strain met16, hits give low values 1.02 | S. cerevisiae deletion strains, strain wtn01, hits give low values 1.01 | S. cerevisiae strains, strain wild type, hits give low values 1.06
